Source: PubChem (Broad Institute)
FadD28 FP inh – inhibitors of FadD28 bisubstrate probe binding, primary screen, biochemical, fluorescence polarization, single point | Mycobacterium tuberculosis FadD28 fatty-acid-AMP ligase | inhibition, % at 12.5 µM | 360,000 tested, 0.22% active | AID 588549, 2011; in the data active = inhibition above about 8.5%, passing the limit was not always enough; inconclusive = no clear call, values can overlap the other calls
Y pestis TopoI – Yersinia pestis topoisomerase I inhibitors, primary screen, biochemical, cleavage product accumulation, plate reader, single point; DNA topoisomerase I (Yersinia pestis CO92); Y. pestis Topo-I cleavage product accumulation; activity, % at 10 µM; 360,000 tested, 0.064% active; AID 504884, 2011; in the data active = activity above about 50%, passing the limit was not always enough; inconclusive = no clear call, values can overlap the other calls
TcdB GH inh – TcdB glycohydrolase inhibitors, primary screen, biochemical, single point, plate reader; inhibition, % at 9.99 µM; Toxin B (Clostridioides difficile), P18177; TcdB glycohydrolase enzymatic assay; 350,000 tested, 0.24% active; AID 652162, 2013; in the data active = inhibition above about 10%
Target sequence (P18177 whole entry, looked up): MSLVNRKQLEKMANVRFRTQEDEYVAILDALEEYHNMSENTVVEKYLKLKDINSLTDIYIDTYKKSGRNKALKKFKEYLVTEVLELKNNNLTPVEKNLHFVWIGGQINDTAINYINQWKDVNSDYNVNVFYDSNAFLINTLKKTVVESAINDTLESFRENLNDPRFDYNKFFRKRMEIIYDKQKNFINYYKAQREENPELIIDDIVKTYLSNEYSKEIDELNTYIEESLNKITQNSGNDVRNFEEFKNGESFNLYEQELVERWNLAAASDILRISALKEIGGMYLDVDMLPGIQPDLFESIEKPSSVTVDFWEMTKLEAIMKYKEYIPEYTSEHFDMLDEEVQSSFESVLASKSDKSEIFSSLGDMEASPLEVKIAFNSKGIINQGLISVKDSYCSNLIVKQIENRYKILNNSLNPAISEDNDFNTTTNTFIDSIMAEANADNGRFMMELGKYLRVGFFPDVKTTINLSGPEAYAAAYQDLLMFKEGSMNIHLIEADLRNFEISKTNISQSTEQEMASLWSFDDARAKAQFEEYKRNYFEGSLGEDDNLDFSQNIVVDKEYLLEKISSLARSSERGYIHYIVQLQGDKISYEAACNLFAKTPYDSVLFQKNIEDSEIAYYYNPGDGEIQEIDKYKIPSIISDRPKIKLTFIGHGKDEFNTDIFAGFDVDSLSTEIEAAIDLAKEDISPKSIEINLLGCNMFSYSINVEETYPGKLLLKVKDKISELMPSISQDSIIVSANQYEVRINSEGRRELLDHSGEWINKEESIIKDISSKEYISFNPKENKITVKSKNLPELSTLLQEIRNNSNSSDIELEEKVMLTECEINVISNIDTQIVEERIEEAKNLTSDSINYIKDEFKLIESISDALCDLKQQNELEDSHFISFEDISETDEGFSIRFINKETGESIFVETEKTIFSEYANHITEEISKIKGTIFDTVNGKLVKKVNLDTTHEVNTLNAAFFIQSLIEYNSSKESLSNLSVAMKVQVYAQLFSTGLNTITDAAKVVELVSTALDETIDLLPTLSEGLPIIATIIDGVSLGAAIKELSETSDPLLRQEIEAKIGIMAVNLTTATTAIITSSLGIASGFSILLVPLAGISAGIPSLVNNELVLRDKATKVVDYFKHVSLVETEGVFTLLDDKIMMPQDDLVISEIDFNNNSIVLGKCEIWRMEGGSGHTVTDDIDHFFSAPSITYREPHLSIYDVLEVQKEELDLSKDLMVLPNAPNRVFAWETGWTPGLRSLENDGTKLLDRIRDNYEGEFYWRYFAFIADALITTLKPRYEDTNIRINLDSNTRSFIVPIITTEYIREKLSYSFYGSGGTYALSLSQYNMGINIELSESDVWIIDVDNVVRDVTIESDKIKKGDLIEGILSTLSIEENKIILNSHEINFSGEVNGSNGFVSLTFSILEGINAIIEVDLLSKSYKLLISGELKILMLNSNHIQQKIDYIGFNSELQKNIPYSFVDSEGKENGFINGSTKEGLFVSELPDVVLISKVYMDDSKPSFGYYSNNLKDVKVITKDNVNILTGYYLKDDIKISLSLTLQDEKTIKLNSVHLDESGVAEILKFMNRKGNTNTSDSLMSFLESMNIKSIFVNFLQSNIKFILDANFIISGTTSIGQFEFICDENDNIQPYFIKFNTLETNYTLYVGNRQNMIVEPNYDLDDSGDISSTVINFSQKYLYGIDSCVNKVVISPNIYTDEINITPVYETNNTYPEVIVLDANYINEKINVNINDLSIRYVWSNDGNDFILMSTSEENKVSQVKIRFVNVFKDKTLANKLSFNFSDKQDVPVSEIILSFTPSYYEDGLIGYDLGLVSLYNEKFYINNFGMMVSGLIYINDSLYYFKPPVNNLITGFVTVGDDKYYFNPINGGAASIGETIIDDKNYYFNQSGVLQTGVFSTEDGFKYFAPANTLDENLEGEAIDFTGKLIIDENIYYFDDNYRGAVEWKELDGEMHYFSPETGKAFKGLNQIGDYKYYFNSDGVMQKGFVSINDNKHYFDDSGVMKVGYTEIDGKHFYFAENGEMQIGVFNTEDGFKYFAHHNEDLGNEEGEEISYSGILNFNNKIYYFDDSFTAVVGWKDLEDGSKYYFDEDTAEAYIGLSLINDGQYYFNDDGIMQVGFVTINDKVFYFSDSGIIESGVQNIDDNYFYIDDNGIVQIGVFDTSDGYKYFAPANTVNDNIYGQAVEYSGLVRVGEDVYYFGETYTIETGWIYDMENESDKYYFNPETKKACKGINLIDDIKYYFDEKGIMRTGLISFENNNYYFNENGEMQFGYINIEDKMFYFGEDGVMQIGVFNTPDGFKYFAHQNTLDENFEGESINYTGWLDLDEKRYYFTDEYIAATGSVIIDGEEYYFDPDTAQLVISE
Vc quorum ag – inducers of Vibrio cholerae quorum light production without autoinducers, primary screen, BH1578 luxS cqsA deficient, single point; V. cholerae BH1578 lux reporter, luminescence, 6 h; activation, % at 18.7 µM; 350,000 tested, 0.16% active; in the data active = activation mostly above about 9.7%, no sharp cut-off; inconclusive = no clear call, values can overlap the other calls; inactive = mostly below about 3.7%
Mtb BioA inh – M. tuberculosis BioA enzyme inhibitors, primary screen, biochemical, plate reader, single point, HTS. inhibition, % at 9.99 µM. purified M. tuberculosis BioA enzyme. 7,8-diaminopelargonic acid synthase BioA (Mycobacterium tuberculosis). 360,000 tested, 0.096% active. AID 602481, 2012; in the data active = inhibition above about 40%; inconclusive = no clear call, values can overlap the other calls
A number is an active result; . = inactive; ? = inconclusive; / = no result shown; ! = not active in a repeat. In the library only some 0.58% were active in any assay of this set; here they are far more common.

SMILES	FadD28 FP inh	Y pestis TopoI	TcdB GH inh	Vc quorum ag	Mtb BioA inh
O=C(Cn1c(=O)oc2cc(S(=O)(=O)N3CCCC3)ccc21)Nc1cccc(C(F)(F)F)c1	10.6	.	/	.	.
O=C(NCC[C@H]1CC[C@@H](NS(=O)(=O)Cc2ccccc2)[C@H](CO)O1)C1CCC1	/	/	/	/	.
CN(C)CC(=O)N1CC2(C1)[C@H](c1ccccc1)[C@H](CO)N2Cc1ccccc1F	/	/	.	/	/
CN(C)C(=O)[C@@H]1[C@@H](CO)[C@@H]2Cn3c(ccc(-c4ccccc4F)c3=O)[C@H]1N2C	/	/	.	/	.
CSc1nc(-c2ccc(Cl)cc2Cl)[nH]c(=O)c1C#N	.	.	13	.	.
Cc1cnc(C(=O)Nc2ccc(F)c(F)c2)cn1	.	.	/	.	.
O=C(O)c1cc(-c2ccccc2Cl)n(-c2cccc(Cl)c2)n1	.	.	13	.	.
COc1ccc(C2=CC3=C(Br)C(=O)C(C)(OC(=O)c4cccs4)C(=O)C3=CO2)cc1 (stereo not given)	16	.	.	.	.
CC(=O)Nc1ccc(N(C(=O)c2ccco2)C(C(=O)NC2CCCCC2)c2ccccc2)cc1 (stereo not given)	.	.	.	.	.
CCn1cc(C(=O)O)c(=O)c2cc(F)c(N3CCN(C(=S)NC(=O)c4ccccc4Br)CC3)cc21	.	.	10	.	.
O=C1C(=Cc2ccco2)CCC1=Cc1ccco1	13	.	.	.	.
O=C1C(=Cc2ccco2)CCCC1=Cc1ccco1	.	.	.	.	.
CCSc1nnc(NC(=O)c2ccc(Br)s2)s1	.	.	/	.	.
O=C(Nc1ccc(N2CCOCC2)c(Cl)c1)c1ccc(F)cc1	.	.	17	.	.
Cn1c(C(=O)NC2CCCCCC2)cc2c(=O)n(C)c3ccccc3c21	.	.	.	.	.
C[C@@H]1CN([C@@H](C)CO)C(=O)c2cc(NC(=O)CCCCCC(=O)Nc3ccccc3N)ccc2O[C@@H](C)CCCCO[C@@H]1CN(C)C(=O)Nc1ccc(C(F)(F)F)cc1	/	/	.	/	.
CN(C)c1ccc(NC(=O)Cn2ncn3c(cc4ccccc43)c2=O)cc1	.	.	.	.	.
C[C@H]1CN([C@@H](C)CO)C(=O)c2cccc(NC(=O)NC3CCCCC3)c2O[C@@H]1CN(C)Cc1ccc(C(=O)O)cc1	/	/	.	/	.
CCNC(=O)[C@H]1[C@H](CO)[C@H]2Cn3c(ccc(/C=C/c4ccccc4)c3=O)[C@@H]1N2	/	/	.	/	.
CCCCCCCC/C=C\CCCCCCCC(=O)NCCO	14.8	.	.	.	.
CCc1c(O)nc(SCC(=O)Nc2nc3ccccc3s2)n(-c2ccccc2)c1=O	14	.	.	.	.
CC(C)OC(=O)C1C2C=CC3(CN(CC4CCCO4)C(=O)C13)O2 (stereo not given)	.	.	/	20.7	.
CC(C)N=C(NC#N)SCc1ccc(Br)cc1	.	.	/	30	.
Cc1cc(/C=C2\SC(=S)NC2=O)c(C)n1-c1cccc(O)c1	16.7	.	.	.	/
COc1cccc(-c2cnc3c(c2)C(=O)N([C@H](C)CO)C[C@H](C)[C@H](CN(C)Cc2ccc(C(=O)O)cc2)O3)c1	/	/	.	/	.
SMILES	FadD28 FP inh	Y pestis TopoI	TcdB GH inh	Vc quorum ag	Mtb BioA inh
ON=Cc1ccnc2ccccc12	.	.	.	.	.
CC1CCC/C(=C\c2ccc(O)cc2)C1=O (stereo not given)	.	.	37	.	.
COc1ccccc1N(CC(=O)NCCSc1ccccc1)S(=O)(=O)c1ccccc1	.	57	.	.	.
O=C(Nc1ccc2c(c1)[C@@H]1C[C@H](CC(=O)N3CCCCC3)O[C@@H](CO)[C@@H]1O2)C1CCC1	/	/	.	/	.
COc1cccc(C=O)c1OCCN1C(=O)c2ccccc2C1=O	.	.	.	.	65
COc1ccc2c3c(n(C)c2c1)[C@@H](CO)N(Cc1cccc(Cl)c1)CC31CN(C(=O)C2CC2)C1	/	/	.	/	/
COc1ccc2c(/C=N/Nc3ccc(C(=O)O)cc3)c[nH]c2c1	14	.	.	.	.
CCOc1cc(/C=N/O)ccc1OCc1ccc(C)cc1	.	.	11	.	/
COc1ccc(C2CC(=O)Oc3c(C(C)C)ccc(C)c32)cc1 (stereo not given)	8.8	.	.	.	.
CC(=O)Nc1ccc2c(c1)C(=O)N(C)[C@H]1CC[C@H](CC(=O)Nc3cccc(F)c3)O[C@@H]1CO2	/	/	.	/	/
CCN1C(=O)/C(=C/C=C2/Sc3ccccc3N2CCO)SC1=S	.	.	.	236	.
Cc1ccccc1N/N=C/c1ccc(C#N)cc1	.	.	.	60	/
C[C@@H]1CN([C@H](C)CO)C(=O)c2cc(C3=CCCC3)cnc2O[C@H]1CN(C)C(=O)Cc1ccncc1	/	/	.	/	.
C[C@@H](NC(=O)[C@H]1[C@H](CO)[C@H]2Cn3c(ccc(-c4cccc(F)c4)c3=O)[C@H]2N1C)c1ccccc1	/	/	.	/	/
C[C@H](CO)N1C[C@H](C)[C@H](CN(C)S(=O)(=O)c2ccccc2)Oc2ccc(NS(=O)(=O)c3cn(C)cn3)cc2CC1=O	/	/	.	/	.
O=C(O)c1ccccc1N/N=C\c1ccnc2ccccc12	11	.	/	.	/
CN(C)CCNC(=O)c1cc2c(s1)-c1ccc(Cl)cc1SC2	.	.	12	.	.
O=C(NC(=S)Nc1ccc(O)cc1)c1ccccc1Cl	.	.	16.5	.	.
Cc1ccc(S(=O)(=O)Nc2ccc3c(c2)C(=O)N([C@H](C)CO)C[C@@H](C)[C@H](CN(C)C(=O)C2CCCCC2)OCCCC[C@@H](C)O3)cc1	/	/	.	/	.
CCCCN1CC(COCc2ccccc2)Oc2cccc(F)c2S1(=O)=O (stereo not given)	.	58.9	.	.	.
O=C1NN(c2ccc(Cl)c(Cl)c2)C(=O)/C1=C/c1ccc(-c2ccccc2C(=O)O)o1	13	.	.	.	.
CCN1CCN(Cc2ccc(NC(=O)c3cc(NC(=O)C(=O)c4c[nH]c5ccccc45)cc(OC)c3)cc2C(F)(F)F)CC1	66!	.	.	.	.
CCc1cccc(NC(=O)Cn2c(=O)oc3cc(S(=O)(=O)N4CCOCC4)ccc32)c1	41.2	.	.	/	.
O=C1NC(=O)C(=Cc2ccccc2[N+](=O)[O-])S1	.	62.0	.	.	.
O=C(C1CCCC1)N1CC2(C1)[C@H](c1ccccc1)[C@@H](CO)N2C(=O)c1cccnc1	/	/	.	/	/
COCCCNC(=O)C1CCN(S(=O)(=O)c2c(C)noc2/C=C\c2ccc(OC)cc2)CC1	.	.	/	.	.
C[C@H](CO)N1C[C@H](C)[C@H](CN(C)Cc2ccc(C(F)(F)F)cc2)OCCCC[C@H](C)Oc2ccc(NC(=O)C3CCCCC3)cc2C1=O	/	/	/	/	.
C/C=C/c1ccc([C@@H]2[C@@H](CO)N(C(=O)C3CCCCC3)C23CN(C(=O)NC(C)C)C3)cc1	/	/	.	/	/
Cn1c(=O)c2c([nH]c(=S)n2CCCc2ccccc2)n(C)c1=O	.	.	.	.	.
